In PubChem BioAssay AID1044 (The Scripps Research Institute Molecular Screening Center, 2008):
Hit rate of the full screen: of about 16,000 compounds, about 240 (1.5%) were called active. This excerpt belongs to a sample that is enriched for actives. Values without a mark were called inactive. Cut-off read from the data, not from the text of the source: active = activation above about 80%; inactive = the rest.

target: Sphingosine 1-phosphate receptor 1 (Homo sapiens) (UniProt P21453); assay: S1P1 (human) receptor agonism (AID 1044); settings: S1P1 agonist cell-based reporter assay; at 4.5 µM; stronger effect = higher value
Sequence (P21453 whole entry, looked up): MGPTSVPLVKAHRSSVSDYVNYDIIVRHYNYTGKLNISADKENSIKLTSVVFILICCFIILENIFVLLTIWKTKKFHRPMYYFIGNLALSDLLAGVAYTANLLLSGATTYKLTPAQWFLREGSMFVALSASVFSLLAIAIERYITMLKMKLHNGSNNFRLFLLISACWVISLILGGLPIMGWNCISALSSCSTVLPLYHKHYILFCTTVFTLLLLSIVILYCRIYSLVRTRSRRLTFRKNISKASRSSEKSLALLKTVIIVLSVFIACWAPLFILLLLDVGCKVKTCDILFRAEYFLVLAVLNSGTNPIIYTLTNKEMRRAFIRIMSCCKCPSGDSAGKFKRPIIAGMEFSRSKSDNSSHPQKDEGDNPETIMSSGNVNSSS

| Compound | activation |
| --- | --- |
| COC(=O)c1ccccc1NC(=S)NNC(=O)c1ccc([N+](=O)[O-])cc1 | -4.53% |
| O=C(O)CSC(SCC(=O)O)c1ccc2c(c1)OCO2 | -4.07% |
| CCO/N=C\c1nn(S(C)(=O)=O)cc1Br | -3.43% |
| Cc1oc(-c2ccc(Cl)cc2)cc1C(=O)N1CCN(Cc2ccccc2)CC1 | -6.1% |
| CC(=O)Nc1ccc(F)cc1F | -19.4% |
| CCOC(=O)c1c(NC(=S)NC)sc2c1CCCC2 | -16.5% |
| CS/C(N)=N/N=C/c1cccs1 | -0.53% |
| CC1(NC(=O)OCc2ccccc2)CC1NC(=O)OCc1ccccc1 (centres undefined) | 11.9% |
| NC(CC(=O)O)c1ccccc1 (centres undefined) | 6.64% |
| COC(=O)C1=C(c2ccccc2)C(c2ccccc2)=C(C(=O)OC)C1=O | 6.63% |
| COC(=O)C1=C(NNc2ccccc2)CSC1 | 6.31% |
| COc1cccc(NC(=S)NNC(=S)NC2CC3CCC2C3)c1 (centres undefined) | 97.7% (active) |
| O/N=C(\c1ccccc1)c1ccccn1 | -7.69% |
| O=C1OC2(CCCCC2)OC1c1ccccc1 (centres undefined) | -9.78% |
| COc1ccc(/C=C(\NC(=O)c2ccccc2)C(=O)N/N=C/c2ccc3c(c2)OCO3)cc1 | 7.34% |
| O=C(CSc1nnc(-c2ccncc2)n1Cc1ccccc1)Nc1nnc(-c2ccco2)s1 | 4.05% |
| O=C(/C(=N\N=C\c1ccc2c(c1)OCO2)c1ccccc1)c1ccccc1 | 101% (active) |
| CN(C)/C=C/C(=O)c1cc(C(C)(C)C)cc(C(C)(C)C)c1O | 19.8% |
| C/C(=N\NC(N)=S)c1cc2cc(Cl)ccc2o1 | 7.17% |
| Cc1ccc(Sc2cc(C)c(C)cc2N)c(C)c1 | 10.7% |

| Compound | activation |
| --- | --- |
| O=C(NCc1cccnc1)c1cnc2ccccc2n1 | -2.22% |
| CO/N=C(/C)c1ccc2c(c1)CCO2 | -16.7% |
| O=S(=O)(O)Oc1c[nH]c2ccccc12 | -5.88% |
| CSc1nc(N)n(-c2ccccc2)n1 | 5.77% |
| CC1(C)CC(=O)C(N=Nc2c(F)cccc2F)=C(O)C1 | 7.55% |
| O=C(NC1Cc2ccccc2C1)c1nnc(-c2ccccc2)o1 | 62.1% |
| Cc1nc(C)c(-c2ccnc(-c3ccc(Cl)cc3)n2)s1 | -14.5% |
| OC(CNCCNc1nccc(C(F)(F)F)n1)COc1ccc(Cl)c(Cl)c1 (centres undefined) | 15.7% |
| O=C1CC(c2ccccc2)C(=O)N1Cc1cccs1 (centres undefined) | 1.62% |
| O=c1oc2ccc(Cl)cc2cc1-c1ccc([N+](=O)[O-])cc1 | -9.38% |
| COc1cccc(NC(=S)N(CCC#N)C2CCCCC2)c1 | -17.6% |
| O=C(O)Cc1csc(NC(=O)CSc2nnnn2-c2ccc(O)cc2)n1 | 0.38% |
| COc1cccc2cc(C(=O)O)oc12 | -0.93% |
| CC(=O)c1ccc(NC(=O)OC2CCSC2)cc1 (centres undefined) | -3.04% |
| CCOC(=O)c1c(NC(=S)Nc2ccccc2)sc2c1CCN(C)C2 | -17.2% |
| Cc1nc(C(F)(F)F)ccc1C(=O)NCCNc1ncccc1C(F)(F)F | 3.52% |
| Cn1nc(-c2ccccc2)cc1N | -14.4% |
| N#Cc1cn(C2CCCCC2)c(=O)[nH]c1=O | 15.6% |
| O=C1COCC(=O)N1c1ccc2c(c1)OCO2 | -5.13% |
